Experimental data published in PubChem BioAssay AID2563 (Broad Institute, 2010).
The whole screen tested about 290,000 compounds, of which about 800 (0.28%) were called active. The sample holds actives, similar compounds and a random draw of the others, so the mix is not that of the screen.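 The calls were made as follows: active = fall in fluorescence gain of 50% or more versus controls, with final raw signal at or below 3038400; inconclusive = same 50% fall but final raw signal above 3038400; inactive = fall in fluorescence gain under 50%.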

These compounds were tested against CAAX prenyl protease 2 (Saccharomyces cerevisiae (strain ATCC 204508 / S288c)) (UniProt Q03530) (assay: blockers of Rce1 CaaX peptide cleavage – biochemical, fluorescence, cell-free homogeneous, primary screen (AID 2563)). Conditions: yeast membranes, quenched prenylated peptide cleavage fluorescence.
Chain of CAAX prenyl protease 2 (Saccharomyces cerevisiae (strain ATCC 204508 / S288c)) (Q03530 whole entry, looked up): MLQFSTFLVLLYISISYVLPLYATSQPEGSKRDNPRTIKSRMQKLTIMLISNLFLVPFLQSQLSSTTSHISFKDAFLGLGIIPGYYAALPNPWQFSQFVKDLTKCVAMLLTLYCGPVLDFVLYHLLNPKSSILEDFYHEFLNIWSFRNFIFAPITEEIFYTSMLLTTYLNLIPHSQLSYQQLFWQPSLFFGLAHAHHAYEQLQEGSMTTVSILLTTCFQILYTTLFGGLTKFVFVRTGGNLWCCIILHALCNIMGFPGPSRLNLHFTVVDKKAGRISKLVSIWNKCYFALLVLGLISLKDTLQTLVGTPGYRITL

| SMILES | outcome |
| --- | --- |
| CCOC(=O)c1c(C)oc2cc(Sc3ccccc3)c(O)c(O)c12 | inactive |
| O=C1CCCC(O)=C1N=Nc1ccc2ncsc2c1 | active |
| O=C1CCCC(O)=C1N=Nc1ccc(S(=O)(=O)N2CCOCC2)cc1 | inactive |
| COc1ccc(C(=O)N(Cc2ccccc2)c2ccc(C)cc2)cc1S(=O)(=O)N1CCOCC1 | inactive |
| CC1CC(C)(C)CC2(C1)NC(=O)N(CC(=O)Nc1nccs1)C2=O (centres undefined) | inactive |
| COc1ccc(-c2cn3ccc(C)cc3n2)cc1 | active |
| CCN(CC)S(=O)(=O)c1ccc(-c2cn3ccc(C)cc3n2)cc1 | inactive |
| COc1ccc(-c2cn3ccsc3n2)cc1 | inactive |
| Cc1ccc(NC(=O)COC(=O)CNC(=O)c2ccc(Cl)cc2Cl)cc1S(=O)(=O)N1CCOCC1 | inactive |
| C=CCc1ccccc1OCC(=O)N/N=C/c1ccccc1OCC | inactive |
| C=CCc1cccc(/C=N/NC(=O)COc2ccc(-n3cnnn3)cc2)c1O | active |
| O=C(COc1ccc(-n2cnnn2)cc1)Nc1ccccc1Cl | inactive |
| CC(C)CN(C(=O)Cn1c(=O)cnc2ccccc21)C1CCS(=O)(=O)C1 (centres undefined) | inactive |
| O=C(NCc1ccc(Cl)cc1)C(=O)NCC1CCCN1S(=O)(=O)c1cccs1 (centres undefined) | inactive |
| CCCCN(C(=O)CCNC(=O)NC12CC3CC(CC(C3)C1)C2)c1c(N)n(CCCC)c(=O)[nH]c1=O | inactive |
| CC(=O)c1ccc(NC(=O)C2CCCN2S(=O)(=O)c2cccs2)cc1 (centres undefined) | inactive |
| COc1ccc2c(c1)O/C(=C\c1ccccc1O)C2=O | inactive |
| Cc1cc(=O)[nH]c(SCc2ccc(Cl)cc2)n1 | inactive |
| COc1ccc(OCc2cn3c(C)cc(C)nc3n2)cc1 | inactive |
| Cc1cc(C)nc(SCc2cn3c(C)cc(C)nc3n2)n1 | active |
| Cc1ccc2nc(SCc3cn4c(C)cc(C)nc4n3)[nH]c2c1 | inactive |
| CCc1cccc(C)c1NC(=O)COC(=O)CNC(=O)c1cccs1 | inactive |
| CCN(CC(=O)Nc1c(F)cccc1F)C(=O)c1ccc(S(=O)(=O)N2CCCCC2)cc1 | inactive |
| Cc1ccc(S(=O)(=O)N2CCCCC2)cc1C(=O)N(C)CC(=O)Nc1cccc(F)c1 | inactive |
| O=C(Nc1ccc(F)c([N+](=O)[O-])c1)C1CCCO1 (centres undefined) | inactive |
| CS(=O)(=O)Nc1ccc(C2=NN(S(C)(=O)=O)C(c3cccs3)C2)cc1 (centres undefined) | active |
| Cc1ccc(C2CC(c3cccc(NS(C)(=O)=O)c3)=NN2S(C)(=O)=O)cc1 (centres undefined) | inactive |
| CS(=O)(=O)Nc1cccc(C2=NN(S(=O)(=O)c3ccccc3)C(c3cccs3)C2)c1 (centres undefined) | inactive |
| Cc1ccc(CN2CCN(c3ccccc3Cl)CC2)o1 | inactive |
